From the supplement of paper PMC6555819

Columns and labels:
Experiment in all cases: PBM binding z-score (relative to random genomic background probes); higher = stronger binding; sequences stand for … in GC…GCGATTGACAGCGTAGAATGAAGG
[1] = system: LXRa:RXRa (NR concentration 270 nM, RXRa partner concentration 90 nM)
In short: (§1)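 Ligand-free nuclear receptor dimers were applied to custom Agilent 4×180K protein-binding microarrays whose double-stranded probes carried direct-repeat seeds, single-nucleotide variants, half-site ablations and random human genomic background sequences in 34-nt variable regions. Incubation lasted 1 h. Binding z-scores were computed against the random background probes from regression-normalized fluorescence.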

[2] = system: LXRa homodimer (NR concentration 270 nM)
In short: as §1

[3] = system: LXRb homodimer (NR concentration 270 nM)
In short: as §1

[4] = system: PPARg:RXRa (NR concentration 180 nM, RXRa partner concentration 90 nM)
In short: as §1

[5] = system: PPARg:RXRa 270nM:90nM, anti-RXR (NR concentration 270 nM, RXRa partner concentration 90 nM)
In short: as §1

[6] = system: PPARg:RXRa 30nM:10nM, anti-RXR (NR concentration 30 nM, RXRa partner concentration 10 nM)
In short: as §1

[7] = system: PPARg:RXRa 90nM:30nM, anti-RXR (NR concentration 90 nM, RXRa partner concentration 30 nM)
In short: as §1

[8] = system: PPARg:RXRa DBDmut IVT, anti-RXR (DBD mutation: RXRa K156A/R161A, NR concentration 270 nM, RXRa partner concentration 90 nM)
In short: as §1

[9] = system: PPARa:RXRa (NR concentration 270 nM, RXRa partner concentration 90 nM)
In short: as §1

Sequence	PBM binding z-score [1]	PBM binding z-score [2]	PBM binding z-score [3]	PBM binding z-score [4]	PBM binding z-score [5]	PBM binding z-score [6]	PBM binding z-score [7]	PBM binding z-score [8]	PBM binding z-score [9]
GATACAGGGTCAGCTACAGGCCAGAGTATGGAAA	2.54	-0.531	-0.596	4.13	3.43	0.683	2.17	1.22	–
CCAGACAGGTGAGAAGGTAACTCAGCCTCGATTA	0.435	0.0228	-0.0173	0.522	0.838	0.0404	0.628	1	–
TAGCCTAGGTCACATCGGGCCAGTATACGCTATA	3.44	0.038	0.0362	2.64	2.61	0.683	1.59	2.1	–
CGTCAAAGGTCAGCAGGTCAGTGAAAGCGACGTG	6.48	2.22	1.28	8.46	7.84	4.46	7.02	4.94	–
TCTCGGAGGACACCAAAGGTCAGAGCTCGACATC	4.25	3.82	-0.0325	2.04	3.71	2.56	3.22	1.47	–
CGTCAAAGTTCAACTAAGGTCACGTAAAGCACGC	–	8.57	2.98	6.26	6.88	3.49	5.51	1.14	6.28
GCTTAAGGGTCAAAGGTTATAGCATGAATAGAAT	6.57	1.93	1.36	11.7	9.09	8.73	9.85	3.81	–
CGTCCAAGGTCGAAGGTCAGTGAAGAGATGACGG	3.14	0.000668	-0.645	5.43	5.79	3.26	5.18	0.518	–
CGTCCAAGGTCACAGAGGTCAGTGAATGCCGAGT	6.12	5.07	1.08	7.01	6.54	3.38	5.63	4.6	–
CCTTACGGGTAACGAGGTTATAGCACGACGAGCG	0.424	-0.553	-0.211	1.49	1.14	0.156	0.641	1.07	–
CGTCAAAGGTCAAAGGTCAGTGAAGAGATGACGG	–	5.49	4.46	11.4	9.58	9.03	10.4	5.34	–
CGTCCAAGGACAATGCTAGGTCAGTGAAAGCATT	0.187	0.593	-0.885	–	-0.429	-0.602	-0.31	0.442	–
CCAACTAGGTCAAAGGACAGTGAAAGGCGACGTA	2.56	0.453	0.227	9.64	8.24	6.76	8.84	7.57	–
CGAACTAGGTCAAAGGACATTGAAAGGCGACGTA	2.7	0.172	-0.137	10.8	8.84	9.04	10.6	8.06	–
ATCGAAAGGTCGAAGGTGCGTATACCCACCCGAA	3.22	0.0571	0.0928	3.21	3.25	1.01	2.44	-0.0152	–
ATCGAAAGGTCAACGAGGTGAGTATACACCGTTT	–	4.35	3.41	8.38	7.87	5.13	7.2	3.84	–
AACGAAAGGTCGAAGGTGAGTATACCCACCCGAA	3.94	0.129	0.37	4.7	4.9	2.35	3.92	0.349	–
CAAACCAGGTCAAGAGGTCAAAGTCCGCTTCCCG	6.66	6.64	1.8	8.56	7.51	5.51	7.2	5.93	–

Sequence	PBM binding z-score [1]	PBM binding z-score [2]	PBM binding z-score [3]	PBM binding z-score [4]	PBM binding z-score [5]	PBM binding z-score [6]	PBM binding z-score [7]	PBM binding z-score [8]	PBM binding z-score [9]
CATACAGGGTCGGCTAGGCCAGAGTAGGGACGGC	0.0375	-0.58	-0.356	0.288	-0.0886	-0.643	-0.513	-0.787	–
CCTTAGGGGTCACTGACAGGTTATAGCATTTGGA	6.55	1.33	0.926	9.33	8.43	5.34	7.46	4.82	–
GCTGCTAGGTCAACTGATGGCCAGCTAAAGCTCG	2.54	-0.17	-0.174	2.45	3.01	0.617	2.13	4.28	–
CTATGTAGGTTAAGGGAGTCATTCAGTTTGAAAG	0.682	-0.134	–	4.76	4.4	1.9	3.53	6.9	–
CAAACTAGGTCAAGAGGTCAAAGTTCGCTTCCCG	6.59	6.51	2.33	–	9.13	7.44	10.1	8.34	–
CAAAATAGGTCAAAGGTCAAAGTCGAGCCAACCA	–	6.17	3.52	13.7	11.5	12.6	13.3	8.15	7.93
CGAACTAGGTCAAGGCCAGTGAATCTCCGCACGC	2.42	0.284	-0.563	7.33	6.58	3.87	6.13	8.07	–
CGTTCAAGGTCAAAGGTCAGTGAAGAGATGACGG	–	4.39	2.52	–	9.86	11.2	11.5	5.39	7.05
GGAACGAGGTCAAAGTTGATAGCATCTGTCGACG	5.98	1.61	2.26	–	8.63	8.72	9.4	6.14	–
CAAACAAGGTCAAAGGTCAAAGTCGAGCCAACCA	–	6.4	4.04	13.5	11	13.5	13.5	6.43	7.41
ACTCGGTGGACAAAGGTCAGAGCTACGCCAGTGA	3.52	0.715	-0.512	6.18	6.42	5.2	6.63	0.195	–
CGAACGAGGTCAAAGGACAGTGAAAGGCGACGTA	5.87	0.528	1.21	8.64	7.62	5.48	8.31	5.27	–
CAAAATAGGTCACAGAGGTCAAAGTCCGTGCGTA	–	7.45	2.61	9.92	8.39	6.56	8.55	7.62	–
GCTGCTAGGTCAACTGATGGTCAACTAAAGCTCG	3.47	0.653	0.415	3.01	3.06	0.746	2.31	4.87	–
CTACCAAGGTCAACAAGGTCGTTGATTACTATTC	–	3.79	1.23	5.57	6.01	2.68	4.51	4.52	6.16
TCTGCTAGGTCATCGATGGTCAGCTAATCTGCTA	3.21	-0.333	-0.256	1.74	3.32	1.82	2.45	3.54	–
CCTTACGGGTCACGAGGTCATAGCACGACGAGCG	5.89	2.73	0.62	8.56	7.55	4.61	6.67	4.66	–
AATACGGGGTCACTAGGCCAGAGTAGGTACGAAT	6.53	2	2.47	–	8.44	5.78	7.95	5.43	–
